From publication PMC7862700, “An all-to-all approach to the identification of sequence-specific readers for epigenetic DNA modifications on cytosine”

Key:
Test in all cases: DAPPL (digital affinity profiling via proximity ligation, sequencing); 10 mM Tris-HCl pH 7.5, 50 mM NaCl, 1 mM DTT, 4% glycerol, room temperature, 30 min; GST-TFs on glutathione beads, 16-mer random dsDNA library, 0.1% formaldehyde crosslink after washing; high values mean tight binding
FLI1 = target: T1, FLI1 (Homo sapiens, UniProt Q01543 1-452); conditions: protein: recombinant; tags: N-terminal GST; dsDNA, one strand shown
T1 sequence: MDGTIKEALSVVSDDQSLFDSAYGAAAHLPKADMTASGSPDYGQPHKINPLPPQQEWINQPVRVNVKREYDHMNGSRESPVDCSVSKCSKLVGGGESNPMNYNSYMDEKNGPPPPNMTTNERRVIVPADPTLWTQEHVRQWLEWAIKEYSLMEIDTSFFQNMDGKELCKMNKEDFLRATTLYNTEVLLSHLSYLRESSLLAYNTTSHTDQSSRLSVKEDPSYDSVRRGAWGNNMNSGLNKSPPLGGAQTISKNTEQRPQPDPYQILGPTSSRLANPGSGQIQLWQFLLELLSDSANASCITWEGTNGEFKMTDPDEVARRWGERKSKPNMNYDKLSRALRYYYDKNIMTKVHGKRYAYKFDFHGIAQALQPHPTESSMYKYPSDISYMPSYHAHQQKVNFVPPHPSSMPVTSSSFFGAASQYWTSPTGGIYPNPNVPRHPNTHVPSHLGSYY
How it was run: (§1)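 Sequencing on an Illumina NextSeq500 followed washing, crosslinking with 0.1% formaldehyde, proximity ligation (BsaI/T4 ligase, 1 h, 37 °C) and PCR amplification of pools that had been incubated for 30 min at room temperature with 200 nmole of a random double-stranded 16-mer DNA library in Tris/NaCl/DTT/glycerol buffer. Each pool held DNA-barcoded human transcription factors, expressed in yeast as GST fusions and captured on glutathione beads, plus a tag-only sample. Binding signal is a hexamer's read frequency for a factor divided by its frequency in the tag-only sample.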

ELK1 = target: T2, ELK1 (Homo sapiens, UniProt P19419 1-428); conditions: protein: recombinant; tags: N-terminal GST; dsDNA, one strand shown
T2 sequence: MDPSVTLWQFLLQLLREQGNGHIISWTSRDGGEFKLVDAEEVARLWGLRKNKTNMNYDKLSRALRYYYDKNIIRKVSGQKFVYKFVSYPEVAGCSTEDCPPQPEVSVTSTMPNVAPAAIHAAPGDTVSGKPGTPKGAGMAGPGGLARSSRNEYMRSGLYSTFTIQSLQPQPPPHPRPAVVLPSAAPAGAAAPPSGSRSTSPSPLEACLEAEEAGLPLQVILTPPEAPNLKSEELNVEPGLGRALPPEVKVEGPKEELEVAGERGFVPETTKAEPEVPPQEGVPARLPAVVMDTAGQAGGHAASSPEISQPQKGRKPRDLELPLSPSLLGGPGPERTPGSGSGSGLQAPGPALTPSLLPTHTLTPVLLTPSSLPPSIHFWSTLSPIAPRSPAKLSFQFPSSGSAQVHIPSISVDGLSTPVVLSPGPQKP
How it was run: as §1

GABPA = target: T3, GABPA (Homo sapiens, UniProt Q06546 1-454); conditions: protein: recombinant; tags: N-terminal GST; dsDNA, one strand shown
T3 sequence: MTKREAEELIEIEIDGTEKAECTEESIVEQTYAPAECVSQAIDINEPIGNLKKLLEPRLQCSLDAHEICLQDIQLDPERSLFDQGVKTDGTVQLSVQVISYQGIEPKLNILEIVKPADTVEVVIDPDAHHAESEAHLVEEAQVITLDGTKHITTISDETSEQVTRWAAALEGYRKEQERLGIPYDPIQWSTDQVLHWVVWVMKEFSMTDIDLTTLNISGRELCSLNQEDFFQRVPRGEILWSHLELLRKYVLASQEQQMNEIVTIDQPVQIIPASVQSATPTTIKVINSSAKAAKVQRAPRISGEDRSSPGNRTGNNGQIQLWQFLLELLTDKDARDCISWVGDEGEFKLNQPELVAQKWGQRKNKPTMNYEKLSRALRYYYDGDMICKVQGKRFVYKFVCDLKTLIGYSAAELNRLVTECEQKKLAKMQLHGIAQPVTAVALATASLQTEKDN
How it was run: as §1

ERG = target: T4, ERG (Homo sapiens, UniProt P11308 1-479); conditions: protein: recombinant; tags: N-terminal GST; dsDNA, one strand shown
T4 sequence: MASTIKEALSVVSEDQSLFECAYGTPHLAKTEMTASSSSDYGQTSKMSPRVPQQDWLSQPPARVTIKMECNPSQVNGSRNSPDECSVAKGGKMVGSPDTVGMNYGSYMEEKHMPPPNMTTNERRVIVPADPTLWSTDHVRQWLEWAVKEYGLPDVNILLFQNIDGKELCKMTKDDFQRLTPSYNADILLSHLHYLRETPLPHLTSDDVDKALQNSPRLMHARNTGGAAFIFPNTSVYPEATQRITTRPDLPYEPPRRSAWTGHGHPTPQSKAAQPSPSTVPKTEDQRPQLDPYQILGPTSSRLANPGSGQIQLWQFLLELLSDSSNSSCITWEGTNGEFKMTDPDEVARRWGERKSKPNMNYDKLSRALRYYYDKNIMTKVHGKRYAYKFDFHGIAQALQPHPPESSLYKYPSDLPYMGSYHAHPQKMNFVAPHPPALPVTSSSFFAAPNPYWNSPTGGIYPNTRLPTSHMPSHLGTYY
How it was run: as §1

ELF1 = ELF1 (Homo sapiens, UniProt P32519 1-619); conditions: protein: recombinant; tags: N-terminal GST; dsDNA, one strand shown
Chain of ELF1 (P32519 whole entry): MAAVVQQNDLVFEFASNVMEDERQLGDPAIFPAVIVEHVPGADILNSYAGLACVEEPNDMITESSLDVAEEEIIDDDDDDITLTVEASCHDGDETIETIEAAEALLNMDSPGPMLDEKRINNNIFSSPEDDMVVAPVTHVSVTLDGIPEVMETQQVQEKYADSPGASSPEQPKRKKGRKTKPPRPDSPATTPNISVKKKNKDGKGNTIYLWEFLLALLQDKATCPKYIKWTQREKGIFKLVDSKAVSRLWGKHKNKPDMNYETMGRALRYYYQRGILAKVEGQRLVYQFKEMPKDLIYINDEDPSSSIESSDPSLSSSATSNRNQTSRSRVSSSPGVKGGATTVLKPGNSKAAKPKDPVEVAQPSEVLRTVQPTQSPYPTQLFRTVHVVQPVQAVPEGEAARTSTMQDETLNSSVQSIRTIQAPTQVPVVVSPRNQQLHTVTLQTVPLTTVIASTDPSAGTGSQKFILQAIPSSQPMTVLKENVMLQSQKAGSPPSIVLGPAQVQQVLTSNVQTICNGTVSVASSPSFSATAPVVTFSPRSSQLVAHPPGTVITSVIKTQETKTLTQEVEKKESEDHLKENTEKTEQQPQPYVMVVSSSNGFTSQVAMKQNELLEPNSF
How it was run: as §1

EHF = target: T5, EHF (Homo sapiens, UniProt Q9NZC4 1-300); conditions: protein: recombinant; tags: N-terminal GST; dsDNA, one strand shown
T5 sequence: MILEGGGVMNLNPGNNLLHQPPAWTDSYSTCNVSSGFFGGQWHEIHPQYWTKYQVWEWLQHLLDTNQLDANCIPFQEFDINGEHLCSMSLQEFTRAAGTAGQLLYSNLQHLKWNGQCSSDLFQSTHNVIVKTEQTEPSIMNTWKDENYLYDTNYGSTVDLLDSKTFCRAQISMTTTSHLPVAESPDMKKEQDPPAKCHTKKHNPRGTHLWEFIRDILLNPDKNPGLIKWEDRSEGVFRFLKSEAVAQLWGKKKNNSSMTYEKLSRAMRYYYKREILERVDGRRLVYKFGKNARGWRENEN
How it was run: as §1

SPI1 = SPI1 (Homo sapiens, UniProt P17947 1-270); conditions: protein: recombinant; tags: N-terminal GST; dsDNA, one strand shown
How it was run: as §1

SPIB = SPIB (Homo sapiens, UniProt Q01892 1-262); conditions: protein: recombinant; tags: N-terminal GST; dsDNA, one strand shown
Chain of SPIB (Q01892 whole entry): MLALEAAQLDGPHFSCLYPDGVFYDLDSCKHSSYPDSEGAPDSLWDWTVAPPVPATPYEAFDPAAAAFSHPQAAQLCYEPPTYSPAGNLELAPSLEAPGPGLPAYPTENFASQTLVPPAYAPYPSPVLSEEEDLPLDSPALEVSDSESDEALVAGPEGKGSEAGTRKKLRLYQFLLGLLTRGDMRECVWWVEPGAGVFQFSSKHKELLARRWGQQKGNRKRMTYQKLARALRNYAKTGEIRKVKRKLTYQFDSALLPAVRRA
How it was run: as §1

ELK3 = target: T6, ELK3 (Homo sapiens, UniProt P41970 1-407); conditions: protein: recombinant; tags: N-terminal GST; dsDNA, one strand shown
T6 sequence: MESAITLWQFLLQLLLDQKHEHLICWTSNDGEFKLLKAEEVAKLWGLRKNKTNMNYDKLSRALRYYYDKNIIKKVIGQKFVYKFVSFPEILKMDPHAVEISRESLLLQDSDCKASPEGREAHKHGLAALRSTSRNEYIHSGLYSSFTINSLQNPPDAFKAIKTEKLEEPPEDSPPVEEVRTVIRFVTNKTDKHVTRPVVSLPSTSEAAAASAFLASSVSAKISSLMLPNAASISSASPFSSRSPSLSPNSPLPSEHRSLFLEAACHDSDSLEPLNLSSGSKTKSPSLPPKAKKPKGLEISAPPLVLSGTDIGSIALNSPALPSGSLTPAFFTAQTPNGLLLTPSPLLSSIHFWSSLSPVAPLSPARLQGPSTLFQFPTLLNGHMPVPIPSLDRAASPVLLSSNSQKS
How it was run: as §1

FEV = target: T7, FEV (Homo sapiens, UniProt Q99581 1-238); conditions: protein: recombinant; tags: N-terminal GST; dsDNA, one strand shown
T7 sequence: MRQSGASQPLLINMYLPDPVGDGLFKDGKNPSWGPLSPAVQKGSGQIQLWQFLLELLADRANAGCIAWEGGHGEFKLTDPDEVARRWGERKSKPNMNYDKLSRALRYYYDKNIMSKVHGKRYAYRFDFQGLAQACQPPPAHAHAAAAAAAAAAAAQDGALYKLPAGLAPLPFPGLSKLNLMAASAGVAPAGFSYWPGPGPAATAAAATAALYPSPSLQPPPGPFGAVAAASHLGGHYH
How it was run: as §1

ETV5 = ETV5 (Homo sapiens, UniProt P41161 1-510); conditions: protein: recombinant; tags: N-terminal GST; dsDNA, one strand shown
Chain of ETV5 (P41161 whole entry): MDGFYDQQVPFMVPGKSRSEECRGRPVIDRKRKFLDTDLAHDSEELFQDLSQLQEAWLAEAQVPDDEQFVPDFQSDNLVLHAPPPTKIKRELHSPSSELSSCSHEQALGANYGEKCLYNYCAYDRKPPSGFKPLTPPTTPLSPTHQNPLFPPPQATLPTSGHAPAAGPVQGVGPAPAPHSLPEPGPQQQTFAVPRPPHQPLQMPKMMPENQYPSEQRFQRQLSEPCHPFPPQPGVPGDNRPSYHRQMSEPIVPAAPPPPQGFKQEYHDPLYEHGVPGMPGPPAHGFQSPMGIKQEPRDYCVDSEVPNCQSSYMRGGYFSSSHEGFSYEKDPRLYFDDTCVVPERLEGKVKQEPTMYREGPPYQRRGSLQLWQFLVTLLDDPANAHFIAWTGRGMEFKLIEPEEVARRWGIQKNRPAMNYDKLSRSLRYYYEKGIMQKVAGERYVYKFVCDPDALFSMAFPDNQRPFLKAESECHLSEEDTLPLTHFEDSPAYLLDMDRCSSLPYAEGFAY
How it was run: as §1

HSF1 = HSF1 (Homo sapiens, UniProt Q00613 1-529); conditions: protein: recombinant; tags: N-terminal GST; chain copies: 3; dsDNA, one strand shown
Chain of HSF1 (Q00613 whole entry): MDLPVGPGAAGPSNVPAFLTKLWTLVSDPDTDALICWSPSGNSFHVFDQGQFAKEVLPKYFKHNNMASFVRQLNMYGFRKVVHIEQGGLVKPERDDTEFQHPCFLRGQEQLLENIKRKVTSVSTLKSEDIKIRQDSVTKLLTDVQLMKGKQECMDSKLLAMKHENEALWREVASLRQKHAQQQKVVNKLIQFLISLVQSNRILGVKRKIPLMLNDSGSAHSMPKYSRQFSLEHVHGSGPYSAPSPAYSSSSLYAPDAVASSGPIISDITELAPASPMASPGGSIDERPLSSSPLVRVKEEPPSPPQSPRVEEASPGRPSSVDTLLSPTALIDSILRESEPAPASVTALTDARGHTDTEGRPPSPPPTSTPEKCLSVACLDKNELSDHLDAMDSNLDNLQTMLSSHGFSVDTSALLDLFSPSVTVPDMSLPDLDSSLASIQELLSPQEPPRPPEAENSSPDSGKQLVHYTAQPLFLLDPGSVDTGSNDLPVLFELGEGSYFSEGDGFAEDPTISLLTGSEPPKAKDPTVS
How it was run: as §1

SPIC = target: T8, SPIC (Homo sapiens, UniProt Q8N5J4 1-248); conditions: protein: recombinant; tags: N-terminal GST; dsDNA, one strand shown
T8 sequence: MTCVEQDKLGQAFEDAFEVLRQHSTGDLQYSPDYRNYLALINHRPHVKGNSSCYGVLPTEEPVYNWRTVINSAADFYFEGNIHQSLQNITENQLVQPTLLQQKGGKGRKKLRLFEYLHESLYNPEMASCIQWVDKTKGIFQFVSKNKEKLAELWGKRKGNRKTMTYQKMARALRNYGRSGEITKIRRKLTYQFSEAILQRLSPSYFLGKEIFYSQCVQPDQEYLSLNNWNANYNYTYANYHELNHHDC
How it was run: as §1

ELF4 = ELF4 (Homo sapiens, UniProt Q99607 1-663); conditions: protein: recombinant; tags: N-terminal GST; dsDNA, one strand shown
Chain of ELF4 (Q99607 whole entry): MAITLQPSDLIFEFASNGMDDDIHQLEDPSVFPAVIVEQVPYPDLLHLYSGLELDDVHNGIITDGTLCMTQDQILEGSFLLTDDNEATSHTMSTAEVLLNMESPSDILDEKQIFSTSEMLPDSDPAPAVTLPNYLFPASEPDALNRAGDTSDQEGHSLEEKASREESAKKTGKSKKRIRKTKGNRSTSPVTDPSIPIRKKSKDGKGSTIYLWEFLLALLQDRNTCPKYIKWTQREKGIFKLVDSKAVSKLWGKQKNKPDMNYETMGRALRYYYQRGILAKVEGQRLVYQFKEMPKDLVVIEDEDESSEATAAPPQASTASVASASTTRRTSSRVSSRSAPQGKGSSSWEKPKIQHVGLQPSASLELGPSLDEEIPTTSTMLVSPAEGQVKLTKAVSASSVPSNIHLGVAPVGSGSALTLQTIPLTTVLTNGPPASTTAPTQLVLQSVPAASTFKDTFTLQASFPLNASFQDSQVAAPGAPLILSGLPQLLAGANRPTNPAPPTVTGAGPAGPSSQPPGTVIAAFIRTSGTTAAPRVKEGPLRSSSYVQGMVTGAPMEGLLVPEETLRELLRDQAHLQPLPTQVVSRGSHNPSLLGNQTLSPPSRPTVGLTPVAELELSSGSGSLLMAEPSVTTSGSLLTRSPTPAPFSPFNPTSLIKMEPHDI
How it was run: as §1

ELK4 = target: T9, ELK4 (Homo sapiens, UniProt P28324-2 1-405); conditions: protein: recombinant; tags: N-terminal GST; dsDNA, one strand shown
T9 sequence: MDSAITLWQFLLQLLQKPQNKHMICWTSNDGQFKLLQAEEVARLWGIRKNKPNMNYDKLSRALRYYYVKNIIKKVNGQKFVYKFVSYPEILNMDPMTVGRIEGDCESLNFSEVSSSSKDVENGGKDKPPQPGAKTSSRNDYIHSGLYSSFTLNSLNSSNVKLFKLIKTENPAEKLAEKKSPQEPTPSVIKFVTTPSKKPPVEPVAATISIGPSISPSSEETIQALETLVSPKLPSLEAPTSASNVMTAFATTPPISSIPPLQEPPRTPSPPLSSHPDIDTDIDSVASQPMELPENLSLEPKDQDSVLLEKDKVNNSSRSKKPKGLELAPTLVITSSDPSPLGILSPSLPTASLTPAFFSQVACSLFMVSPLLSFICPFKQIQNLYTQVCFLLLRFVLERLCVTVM
How it was run: as §1

ETV2 = target: T10, ETV2 (Homo sapiens, UniProt O00321 1-342); conditions: protein: recombinant; tags: N-terminal GST; dsDNA, one strand shown
T10 sequence: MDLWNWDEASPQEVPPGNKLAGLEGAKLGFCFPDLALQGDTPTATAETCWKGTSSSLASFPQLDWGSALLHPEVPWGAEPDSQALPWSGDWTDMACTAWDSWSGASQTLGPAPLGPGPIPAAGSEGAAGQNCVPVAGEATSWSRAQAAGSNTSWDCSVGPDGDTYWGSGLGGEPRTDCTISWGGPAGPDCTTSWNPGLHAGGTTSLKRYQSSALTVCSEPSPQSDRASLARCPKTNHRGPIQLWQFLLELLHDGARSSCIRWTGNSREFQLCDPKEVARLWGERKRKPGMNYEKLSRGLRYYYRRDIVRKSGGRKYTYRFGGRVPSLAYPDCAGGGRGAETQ
How it was run: as §1

ELF3 = target: T11, ELF3 (Homo sapiens, UniProt P78545 1-371); conditions: protein: recombinant; tags: N-terminal GST; dsDNA, one strand shown
T11 sequence: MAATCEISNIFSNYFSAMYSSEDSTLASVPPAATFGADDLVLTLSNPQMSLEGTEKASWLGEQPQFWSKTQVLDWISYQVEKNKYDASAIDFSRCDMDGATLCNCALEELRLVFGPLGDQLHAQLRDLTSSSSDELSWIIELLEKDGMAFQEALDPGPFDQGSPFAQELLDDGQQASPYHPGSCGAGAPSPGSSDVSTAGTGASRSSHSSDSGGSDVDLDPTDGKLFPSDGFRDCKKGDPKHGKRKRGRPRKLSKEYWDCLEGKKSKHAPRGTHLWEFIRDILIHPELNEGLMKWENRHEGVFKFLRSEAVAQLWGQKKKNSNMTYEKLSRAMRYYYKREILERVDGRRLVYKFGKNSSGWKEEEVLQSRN
How it was run: as §1

CRX = CRX (Homo sapiens, UniProt O43186 1-299); conditions: protein: recombinant; tags: N-terminal GST; dsDNA, one strand shown
Chain of CRX (O43186 whole entry): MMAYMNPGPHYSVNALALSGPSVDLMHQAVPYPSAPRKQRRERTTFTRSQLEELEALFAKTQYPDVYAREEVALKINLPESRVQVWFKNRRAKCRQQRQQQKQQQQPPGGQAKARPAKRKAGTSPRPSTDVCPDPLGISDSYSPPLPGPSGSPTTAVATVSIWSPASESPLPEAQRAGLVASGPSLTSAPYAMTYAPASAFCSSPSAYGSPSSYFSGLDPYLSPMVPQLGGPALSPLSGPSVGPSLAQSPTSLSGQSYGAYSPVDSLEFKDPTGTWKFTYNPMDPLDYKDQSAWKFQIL
How it was run: as §1

ETV1 = ETV1 (Homo sapiens, UniProt P50549 1-477); conditions: protein: recombinant; tags: N-terminal GST; dsDNA, one strand shown
Chain of ETV1 (P50549 whole entry): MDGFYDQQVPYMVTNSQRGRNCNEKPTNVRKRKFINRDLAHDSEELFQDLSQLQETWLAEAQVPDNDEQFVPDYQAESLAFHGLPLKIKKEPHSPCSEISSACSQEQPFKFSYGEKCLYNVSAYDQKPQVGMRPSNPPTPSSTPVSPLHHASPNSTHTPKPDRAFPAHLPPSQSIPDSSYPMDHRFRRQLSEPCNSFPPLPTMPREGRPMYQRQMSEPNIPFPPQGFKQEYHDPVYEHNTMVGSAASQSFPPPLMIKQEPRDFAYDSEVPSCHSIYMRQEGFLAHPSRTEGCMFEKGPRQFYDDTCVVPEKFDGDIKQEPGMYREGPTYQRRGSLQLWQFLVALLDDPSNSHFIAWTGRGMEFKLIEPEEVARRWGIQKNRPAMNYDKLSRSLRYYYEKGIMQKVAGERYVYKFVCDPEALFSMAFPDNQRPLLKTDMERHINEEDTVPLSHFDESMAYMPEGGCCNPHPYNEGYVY
How it was run: as §1

CCCCAA
binding signal (FLI1): 1.1 fold enrichment (6-mer frequency, TF over GST control)
binding signal (ELK1): 1.16 fold enrichment (6-mer frequency, TF over GST control)
binding signal (GABPA): 1.16 fold enrichment (6-mer frequency, TF over GST control)
binding signal (ERG): 1.18 fold enrichment (6-mer frequency, TF over GST control)
binding signal (ELF1): 1.19 fold enrichment (6-mer frequency, TF over GST control)
binding signal (EHF): 1.23 fold enrichment (6-mer frequency, TF over GST control)
binding signal (SPI1): 1.2 fold enrichment (6-mer frequency, TF over GST control)
binding signal (SPIB): 1.07 fold enrichment (6-mer frequency, TF over GST control)
binding signal (ELK3): 1.09 fold enrichment (6-mer frequency, TF over GST control)
binding signal (FEV): 1.16 fold enrichment (6-mer frequency, TF over GST control)
binding signal (ETV5): 1.12 fold enrichment (6-mer frequency, TF over GST control)
binding signal (HSF1): 1.06 fold enrichment (6-mer frequency, TF over GST control)
binding signal (SPIC): 1.06 fold enrichment (6-mer frequency, TF over GST control)
binding signal (ELF4): 1.21 fold enrichment (6-mer frequency, TF over GST control)
binding signal (ELK4): 1.16 fold enrichment (6-mer frequency, TF over GST control)
binding signal (ETV2): 1.15 fold enrichment (6-mer frequency, TF over GST control)
binding signal (ELF3): 1.24 fold enrichment (6-mer frequency, TF over GST control)
binding signal (CRX): 1.05 fold enrichment (6-mer frequency, TF over GST control)
binding signal (ETV1): 1.15 fold enrichment (6-mer frequency, TF over GST control)
